Assay [1] is described as follows: qHTS for Inhibitors of Plasmodium falciparum (DD2) proliferation (AID 504314).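 Note: parasite DNA measured by SYBR Green fluorescence after red cell lysis; plate controls were DMSO vehicle for no effect and artemisinin wells for full effect.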 The procedure, abridged: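 SYBR Green DNA-fluorescence growth assay: infected RBCs at 0.3% parasitemia, 2.5% hematocrit, 72 h compound exposure, 37C, 5% CO2; overnight lysis with dye at RT; normalized to 0.29 uM artemisinin and vehicle.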
Background: In qHTS, concentration-response curves come from the screen itself.

Assay [2] is described as follows: qHTS for Inhibitors of Plasmodium falciparum (GB4) proliferation (AID 504315). Note: nearly all actives have a fitted effect of over 50% in size. Note: potency is the fitted concentration of half-maximal effect. The procedure, abridged:
(§1)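 Parasite growth measured as SYBR Green DNA fluorescence (ex 485, em 535 nm) after overnight lysis following 72 h culture at 37 °C, 0.3% parasitemia, 2.5% hematocrit. Values normalized against DMSO and 0.29 uM artemisinin controls, with plate-stack correction.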

A short description of assay [3]: qHTS for Inhibitors of Plasmodium falciparum (7G8) proliferation (AID 504316). Note: nearly all actives have a fitted effect of over 65% in size. Note: potency is the fitted concentration of half-maximal effect. The procedure, abridged:
as §1

The nature of assay [4]: qHTS for Inhibitors of Plasmodium falciparum (HB3) proliferation (AID 504318). Note: nearly all actives have a fitted effect of over 60% in size. Note: potency is the fitted concentration of half-maximal effect. The essentials:
as §1

Assay [5] in a line: qHTS for Inhibitors of Plasmodium falciparum (CP250) proliferation (AID 504320). Note: potency is the fitted concentration of half-maximal effect. The essentials: as §1
Assay [6] has as its target Atrial natriuretic peptide receptor 1 (Homo sapiens) (UniProt P16066). Kind of assay: Natriuretic polypeptide receptor (hNpr1) antagonism - Pilot CMLD screen (AID 1347052; calls by dose curve;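 note: HEK293 cells with hNpr1 stimulated by hNppA peptide at 0.1 nM; cGMP level read as GloSensor luciferase luminescence after agonist stimulation; series mostly up to about 9.2 µM; % is set by controls: 0 for no effect and ±100 for the full control effect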).

Each structure is given as a SMILES string. “And” between values parts separate entries of the source, which are not always exact repeats. Equal entries are not always repeated. Inconclusive results are not listed. Some compounds were tested as several samples or in several runs, with calls that do not always agree. The source made the active and inactive calls. Unless noted, calls come from the whole dose curve; as a rule, active = well fitted curve in the direction sought with a large enough effect; inconclusive = small, poorly fitted or top-dose-only effect, or another doubt; inactive = no such curve, though single readings can be large; an effect the other way counts as inactive or inconclusive.

Atrial natriuretic peptide receptor 1 (Homo sapiens), sequence (P16066 whole entry, looked up): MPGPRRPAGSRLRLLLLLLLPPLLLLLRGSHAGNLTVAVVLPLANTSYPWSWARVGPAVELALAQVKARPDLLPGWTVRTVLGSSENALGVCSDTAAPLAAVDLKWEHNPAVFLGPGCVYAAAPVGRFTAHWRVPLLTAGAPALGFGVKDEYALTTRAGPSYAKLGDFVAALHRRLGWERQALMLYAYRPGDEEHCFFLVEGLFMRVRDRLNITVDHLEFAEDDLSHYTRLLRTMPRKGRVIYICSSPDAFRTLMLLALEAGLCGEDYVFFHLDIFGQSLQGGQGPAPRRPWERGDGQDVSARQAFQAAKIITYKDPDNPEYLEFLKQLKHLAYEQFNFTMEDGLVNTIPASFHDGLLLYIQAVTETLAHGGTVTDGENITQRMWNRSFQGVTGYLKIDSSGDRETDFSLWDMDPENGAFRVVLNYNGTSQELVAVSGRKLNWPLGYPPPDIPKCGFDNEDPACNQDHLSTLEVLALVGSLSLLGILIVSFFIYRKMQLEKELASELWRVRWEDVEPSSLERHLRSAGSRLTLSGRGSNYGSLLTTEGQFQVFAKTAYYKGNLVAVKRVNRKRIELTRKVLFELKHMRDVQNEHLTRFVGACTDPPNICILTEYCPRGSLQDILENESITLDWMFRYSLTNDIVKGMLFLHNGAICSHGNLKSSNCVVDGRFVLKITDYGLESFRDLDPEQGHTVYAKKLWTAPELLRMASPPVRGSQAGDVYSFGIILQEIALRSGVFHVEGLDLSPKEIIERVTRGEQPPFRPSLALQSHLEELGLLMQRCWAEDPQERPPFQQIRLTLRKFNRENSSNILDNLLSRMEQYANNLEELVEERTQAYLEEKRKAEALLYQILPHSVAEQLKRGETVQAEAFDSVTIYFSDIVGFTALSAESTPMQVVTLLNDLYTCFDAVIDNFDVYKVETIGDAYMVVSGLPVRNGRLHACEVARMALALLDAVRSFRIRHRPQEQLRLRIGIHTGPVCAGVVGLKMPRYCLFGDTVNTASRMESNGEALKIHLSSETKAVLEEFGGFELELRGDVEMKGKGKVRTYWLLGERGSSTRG

Regarding `COC(=O)N1C(C2CC2)=Cc2ccccc2C1CC(C)=O` (stereo unspecified), the activity, negative = inhibition in assay [1] was -2.33% [at 1.12 µM] (inactive). Further, the Potency result in assay [2], in assay [3], in assay [4], in assay [5] and in assay [6] was “inactive” in each case.

In the case of `COCCN1C(=O)N[C@@H](CCc2ccccc2)[C@@H](C(=O)OC)[C@H]1C`, the Potency result in assay [1], in assay [2], in assay [3], in assay [4], in assay [5] and in assay [6] was “inactive” each time.

For `C=CCOC(=O)N[C@H](c1cccc(C(F)(F)F)c1)C(C(C)=O)C(C)=O`, the Potency entry in assay [1], in assay [2], in assay [3], in assay [4], in assay [5] and in assay [6] was “inactive” each time.

In the case of `COC(=O)CC1=CO[C@@H](O)[C@@H]2C(CO)=CC[C@@H]12`, the Potency entry in assay [1], in assay [2], in assay [3], in assay [4], in assay [5] and in assay [6] was “inactive” throughout.

For the compound `CC(=O)OC[C@H]1O[C@H](CC=NOCC[C@@H]2C=C[C@@H](OC(C)=O)[C@@H](COC(C)=O)O2)C=C[C@@H]1OC(C)=O`, the Potency result in assay [1], in assay [2], in assay [3], in assay [4], in assay [5] and in assay [6] was “inactive” throughout.

Regarding `O=C(C=Cc1ccccc1)c1ccccc1O`, the Potency entry in assay [1], in assay [2], in assay [3], in assay [4], in assay [5] and in assay [6] was “inactive” throughout.

On to `O=C1NC[C@H](c2ccccc2)N1`, for which the Potency result in assay [1], in assay [2], in assay [3], in assay [4], in assay [5] and in assay [6] was “inactive” each time.

Consider `COC(=O)C1=C(C)[C@H](O)[C@@H](C)[C@](C)(c2cc(OC)c(C)c(OC)c2COc2ccccc2)O1`, for which the Potency entry in assay [1], in assay [3], in assay [5] and in assay [6] was “inactive” each time. For the same compound, the Potency in assay [2] is 2.13 µM (active) and inactive; in assay [4], 1.9 µM (active) and inactive.

With `C=C1C2c3ccccc3C(CC2(C)O[Si](C)(C)C)N1C(=O)OC` (stereo unspecified), the Potency result in assay [1], in assay [2], in assay [3], in assay [4], in assay [5] and in assay [6] was “inactive” throughout.

Regarding `COc1ccc(O[C@H]2C=C[C@@H](c3ccccc3)O[C@H]2COC(=O)CCC(C)=NO[C@@H](C)c2cc(-c3c(C)cc(C)cc3C)no2)cc1`, the Potency result in assay [1], in assay [2], in assay [3], in assay [4], in assay [5] and in assay [6] was “inactive” throughout.

For `COc1cccc(CO[C@H]2C=C[C@@H](c3ccccc3)O[C@H]2CN=[N+]=[N-])c1`, the Potency entry in assay [1], in assay [2], in assay [3], in assay [4], in assay [5] and in assay [6] was “inactive” each time.

`C[C@@H]1CC2=CCCC2[C@]2(O1)C(=O)Nc1cccc(Br)c12` (stereo partly specified): the Potency result in assay [1], in assay [2], in assay [3], in assay [4], in assay [5] and in assay [6] was “inactive” throughout.

On to `CCN1C(=NCCc2c[nH]c3ccccc23)NC(c2ccccc2)C(C(=O)OC)=C1C` (stereo unspecified), for which the Potency result in assay [1], in assay [2], in assay [3], in assay [4], in assay [5] and in assay [6] was “inactive” throughout.

As to `COC1=CC2C(=O)C(C(c3ccccc3)C2C)C1(O)c1cccc(OC)c1` (stereo unspecified), the Potency result in assay [1], in assay [2], in assay [3], in assay [4], in assay [5] and in assay [6] was “inactive” throughout.

For `C=C(C(C)=O)C(O)c1ccc(Cl)cc1` (stereo unspecified), the Potency result in assay [1], in assay [2], in assay [3], in assay [4], in assay [5] and in assay [6] was “inactive” throughout.

Consider `C=C(C#CCCO)CCN1C=C(C(=O)OCC)C(c2ccccc2)NC1=O` (stereo unspecified), for which the Potency result in assay [1], in assay [2], in assay [3], in assay [4], in assay [5] and in assay [6] was “inactive” in each case.

`Cc1ccccc1Nc1oc(-c2ccccc2)nc1CCc1ccccc1`: the Potency entry in assay [1] and in assay [6] was “inactive” throughout. The Potency entry is “inactive and 1.51 µM (active)” in assay [2]; “inactive and 1.69 µM (active)” in assay [3]; “inactive and 1.69 µM (active)” in assay [4]; “inactive and 1.51 µM (active)” in assay [5].

For the compound `C=CCO[C@@H]1C=C[C@@H](c2ccccc2)O[C@@H]1COC`, the Potency entry in assay [1], in assay [2], in assay [3], in assay [4], in assay [5] and in assay [6] was “inactive” each time.

Regarding `COC(=O)[C@H](COC(C)(C)C)NC(=O)O[C@@H]1C(=O)c2cc(Br)ccc2O[C@H]1c1ccc2c(c1)OCO2`, the Potency result in assay [1], in assay [2], in assay [3], in assay [4], in assay [5] and in assay [6] was “inactive” throughout.

As for `C[C@@H]1C(c2ccccc2)=Cc2[nH]c(=O)[nH]c2C[C@@H]1C(=O)N1CCCC1`, the Potency result in assay [1], in assay [2], in assay [3], in assay [4], in assay [5] and in assay [6] was “inactive” throughout.

Turning to `CCCC[C@]12Cc3cc(C#N)ccc3[C@H](O1)c1c(c3cc(F)ccc3oc1=O)O2`, the Potency entry in assay [1], in assay [2], in assay [3], in assay [4], in assay [5] and in assay [6] was “inactive” throughout.

Consider `COC(=O)C1=C(C)N(CC2CC2)C(=NCCc2cccnc2)NC1c1ccccc1` (stereo unspecified), for which the Potency entry in assay [1], in assay [2], in assay [3], in assay [4], in assay [5] and in assay [6] was “inactive” throughout.

Take `COc1ccc2c(c1)C(=O)[C@@H](OC(=O)NS(=O)(=O)c1ccc(F)cc1)[C@H](c1ccc(OC)c(Br)c1)O2`: the Potency entry in assay [1], in assay [2], in assay [3], in assay [4], in assay [5] and in assay [6] was “inactive” each time.

Consider `CC#CCN1C(=O)N(C)C(c2ccccc2)C(C(=O)OC)=C1C` (stereo unspecified), for which the Potency entry in assay [1], in assay [2], in assay [3], in assay [4], in assay [5] and in assay [6] was “inactive” throughout.

For `CCCCS(=O)(=O)N1CCc2nc(-c3ccccc3)c3c(c2C1)CO[C@@H](C)C3`, the Potency entry in assay [1], in assay [2], in assay [3], in assay [4], in assay [5] and in assay [6] was “inactive” each time.

As for `CCOC(=O)CN1C(=O)NC(CCc2ccccc2)C(C(C)=O)=C1C` (stereo unspecified), the Potency entry in assay [1], in assay [2], in assay [3], in assay [4], in assay [5] and in assay [6] was “inactive” each time.
